Sfp inh: Sfp phosphopantetheinyl transferase inhibition; Potency, µM, for inactives: largest response in the series, negative = inhibition, most hits filed as inhibitors; Biochemical Sfp PPTase activity, qHTS; 310,000 tested, 3.5% active;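 also: the enzyme is Sfp with the accession as filed and its product quenches rhodamine fluorescence; 0% = enzyme reaction without inhibitor and -100% = no enzyme wells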
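Fluorescence-quenching assay with 15 nM Sfp, 5 uM rhodamine-CoA and 12.5 uM BHQ-2-labelled ybbR peptide in pH 7.6 Hepes/MgCl2 buffer. Enzyme was pre-incubated with compound for 15 min at room temperature. Rate was taken from the 30-min fluorescence change (525/598 nm).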
BAZ2B block: BAZ2B (human) inhibition; Q9UIF8; Potency, µM (titrated, usually from 114 µM), inactives show at the top dose activity change, negative = inhibition, most hits filed as inhibitors; AlphaScreen BAZ2B-H3K14Ac peptide displacement; 360,000 tested, 4.4% active; also: % is scaled to controls: 0 for no effect and ±100 for the full control effect; nearly all actives have a fitted effect of over 60% in size
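Multi-concentration screen (max 110 uM) measuring displacement of acetylated histone H3 peptide from BAZ2B by AlphaScreen, using 50 nM protein, 50 nM peptide and 10 ug/mL streptavidin donor plus Ni-chelate acceptor beads.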
HP1b binding inh: HP1-beta chromodomain-methylated histone interaction inhibition | 390,000 tested, 0.56% active | AlphaScreen HP1-beta / biotin-H3K9me3 peptide binding | Potency, µM (doses to about 114 µM), for inactives: at the top dose activity change, negative = inhibition, usual class: inhibitors | AID 540317 | P83916; also: nearly all actives have a fitted effect of over 70% in size
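AlphaScreen: HP1-beta (50 nM) preformed 30 min with biotin-H3(1-18)K9me3 peptide (50 nM) in PBS pH 7.4, 0.01% Tween-20. Compound added for 30 min at RT, then streptavidin donor/nickel chelate acceptor beads (10 ug/mL) for 30 min.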
ALOX12 inh: inhibitors of human 12S-lipoxygenase ALOX12. Potency, µM (titrated, usually from 108 µM), without a hit: at the highest dose activity change, negative = inhibition, actives largely listed as inhibitors. AID 1671190. 580,000 tested, 1.1% active. P18054. purified 12hLO, xylenol orange hydroperoxide absorbance; also: % is scaled to controls: 0 for no effect and ±100 for the full control effect
Target sequence (P18054 whole entry, looked up): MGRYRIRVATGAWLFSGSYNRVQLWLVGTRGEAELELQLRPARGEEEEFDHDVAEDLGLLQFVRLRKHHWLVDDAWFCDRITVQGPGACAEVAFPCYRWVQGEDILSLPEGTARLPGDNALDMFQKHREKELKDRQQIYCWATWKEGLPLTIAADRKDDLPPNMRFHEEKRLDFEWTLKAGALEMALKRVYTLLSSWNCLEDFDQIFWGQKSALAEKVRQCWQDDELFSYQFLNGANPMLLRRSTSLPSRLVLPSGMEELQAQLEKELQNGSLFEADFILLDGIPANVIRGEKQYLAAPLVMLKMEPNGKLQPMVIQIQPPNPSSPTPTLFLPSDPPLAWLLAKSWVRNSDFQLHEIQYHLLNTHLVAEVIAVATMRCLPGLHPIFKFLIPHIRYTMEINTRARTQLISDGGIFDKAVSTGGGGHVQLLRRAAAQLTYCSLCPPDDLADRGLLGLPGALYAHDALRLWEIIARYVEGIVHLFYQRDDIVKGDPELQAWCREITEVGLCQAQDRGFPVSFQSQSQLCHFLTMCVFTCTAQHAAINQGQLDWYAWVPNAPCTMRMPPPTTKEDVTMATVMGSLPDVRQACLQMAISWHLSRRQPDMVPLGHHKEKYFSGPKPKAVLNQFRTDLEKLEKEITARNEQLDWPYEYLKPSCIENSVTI
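Hydroperoxide product was detected by ferrous iron/xylenol orange as the 573 to 405 nm absorbance ratio. Arachidonic acid at 40 uM (final) was turned over for 30 min at room temperature by 150 nM human 12hLO, pH 7.0 Hepes buffer, after 15 min compound preincubation.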
JMJD2A Tudor: blocks the human JMJD2A Tudor domain. AlphaScreen JMJD2A-Tudor / H3K4me3 peptide binding. Potency, µM (series often up to 114 µM), for inactives: at the top dose activity change, negative = inhibition, most hits filed as inhibitors. 390,000 tested, 4.4% active. AID 504339; also: % is scaled to controls: 0 for no effect and ±100 for the full control effect; nearly all actives have a fitted effect of over 50% in size
G9a block: inhibitors of human histone lysine methyltransferase G9a. Potency, µM (doses to about 102 µM), without a hit: at the top dose activity, negative = inhibition, hits mostly inhibitors. G9a H3K9 monomethylation, AlphaScreen, 2 h. 350,000 tested, 8.8% active. Q96KQ7; also: % is scaled to controls: 0 for no effect and ±100 for the full control effect; nearly all actives have a fitted effect of over 75% in size
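Chemiluminescent proximity detection of H3K9 monomethylation, read after 10 min bead incubation in the dark. Reaction: 20 nM G9a, 500 nM biotin-H3K9 peptide, 20 uM SAM cofactor, 2 h, room temperature, following 15 min enzyme-compound preincubation.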
An asterisk follows results filed as active; [ ] = dose if it differs, or a comment. Sampled rows, rich in hits. Any-hit rate of the full collection: about 8.7%. Calls follow the shape of the dose curve; as a rule, active = well fitted curve in the direction sought with a large enough effect; inconclusive = small, poorly fitted or top-dose-only effect, or another doubt; inactive = no such curve, though single readings can be large; an effect the other way counts as inactive or inconclusive. Potency is read from the fitted curve at half-maximal effect.

How did COc1ccc(C(=O)N2CCC[C@H](n3c(=O)n(CC4CC4)c4cccnc43)C2)cc1F do in these assays?
ALOX12 inh: 0%

What do the screens show for `O=C(c1ccc(Cl)cc1)N1CCC(n2cnnc2-c2ccccc2)CC1`?
ALOX12 inh: 1%

How did COc1ccc(N2CCN(S(=O)(=O)CCNC(=O)Cc3ccc(-c4ccccc4)cc3)CC2)cc1 do in these assays?
BAZ2B block: -5%; HP1b binding inh: 7%[57 µM]; ALOX12 inh: inconclusive; JMJD2A Tudor: -11%; G9a block: 6%[59 µM]

Results for CN(CC1CCOCC1)C(=O)CC1C(=O)NCCN1CC(c1ccccc1)c1ccccc1 (stereo unspecified) ?
Sfp inh: -2%; BAZ2B block: -10%; HP1b binding inh: 17%; ALOX12 inh: inconclusive; JMJD2A Tudor: -12%; G9a block: 89µM*

How did c1ccc(OCc2nn3c(-c4ccco4)nnc3s2)cc1 do in these assays?
Sfp inh: inconclusive; BAZ2B block: -8%; HP1b binding inh: 25%; ALOX12 inh: -4%; JMJD2A Tudor: -25%; G9a block: 50µM*

Results for Cc1cc(C)c(C(=O)c2cccs2)c(C)c1 ?
HP1b binding inh: 107%; ALOX12 inh: inconclusive; JMJD2A Tudor: 33%

How did CCOc1cccc2c1OC(c1cc(OC)c(OC)c(OC)c1)N1N=C(c3ccc(C)o3)CC21 (stereo unspecified) do in these assays?
Sfp inh: inconclusive; BAZ2B block: inconclusive; HP1b binding inh: 11%; JMJD2A Tudor: -34%; G9a block: 13µM*

How did CN1OC[C@@H]2CN(Cc3cc(Cl)cc(Cl)c3)[C@H](c3cccc(Oc4ccccc4)c3)C[C@@H]21 do in these assays?
HP1b binding inh: -2%; ALOX12 inh: 9%; JMJD2A Tudor: 89µM*

Results for O=C(O)c1ccc(NC2=C(N3CCOCC3)C(=O)c3ccccc3C2=O)cc1 ?
Sfp inh: -2%; BAZ2B block: inconclusive; HP1b binding inh: 13%; ALOX12 inh: inconclusive; JMJD2A Tudor: -17%; G9a block: inconclusive

What do the screens show for `CCOC(=O)CN1NC2(CCCCC2)NC1=S`?
Sfp inh: 28µM*; BAZ2B block: -6%; HP1b binding inh: -20%; ALOX12 inh: inconclusive; JMJD2A Tudor: 18µM*; G9a block: inconclusive

What do the screens show for `COc1ccc(Cn2c(-c3ccc(OC)cc3)n[nH]c2=S)cc1`?
Sfp inh: -1%; BAZ2B block: -24%; HP1b binding inh: 5%[57 µM]; ALOX12 inh: 16µM*; JMJD2A Tudor: inconclusive; G9a block: 2.8µM*

Results for Cc1cc(C)c2nc3s/c(=C/c4ccc5c(c4)n(C)c(=O)n5C)c(=O)n3c2c1 ?
Sfp inh: 20µM*; BAZ2B block: inconclusive; G9a block: inconclusive

Results for O=[N+]([O-])c1ccc(CNc2ccc(F)cc2)s1 ?
Sfp inh: -30%; BAZ2B block: 40µM*; HP1b binding inh: -21%; ALOX12 inh: -7%; JMJD2A Tudor: inconclusive; G9a block: 45µM*

Results for CN(C)S(=O)(=O)c1cccc(C(=O)Nc2n[nH]c(C(F)(F)F)n2)c1 ?
Sfp inh: 11%; BAZ2B block: -17%; HP1b binding inh: 9%[57 µM]; ALOX12 inh: 4%; JMJD2A Tudor: 7.1µM*; G9a block: 11%

Results for C/C(=N/NC(=O)c1ccccn1)c1c[nH]c2ccccc12 ?
Sfp inh: 5%; BAZ2B block: 50µM*; HP1b binding inh: 39%; ALOX12 inh: 192%; JMJD2A Tudor: -25%; G9a block: inconclusive

What do the screens show for `CC1=C[C@@H](CNS(C)(=O)=O)[C@H](C(C)C)C[C@H]1Cc1nc2ccccc2n1C`?
ALOX12 inh: 2%[176 µM]

How did CC1=C(C(=O)OC(C)C)C(c2ccccc2C)N2C(CC(=O)N3CCCC3)=CSC2=N1 (stereo unspecified) do in these assays?
ALOX12 inh: 19%

How did COc1ccc(Cn2c(=S)[nH]c3ccccc32)cc1 do in these assays?
Sfp inh: -15%; BAZ2B block: -30%; HP1b binding inh: 33%; ALOX12 inh: 45µM*; JMJD2A Tudor: -23%; G9a block: 1.8µM*

How did Cn1nnnc1-c1cccc(NCC(=O)NC2(C#N)CCCCC2)c1 do in these assays?
ALOX12 inh: 5%

How did Cc1nc(C)c(-c2ccc(SCc3cccc(F)c3)nn2)s1 do in these assays?
Sfp inh: -21%; BAZ2B block: 7%[57.1 µM]; HP1b binding inh: 42%; ALOX12 inh: 14%; JMJD2A Tudor: -3%; G9a block: 25%

Results for C#CCOCCOCCOCCNc1nc(N2CCN(C(=O)[C@H](CCCCN)n3cc(CN)nn3)CC2)nc(N2CCN(C(=O)[C@H](CCCCN)n3cc(CN)nn3)CC2)n1 ?
HP1b binding inh: 29%; ALOX12 inh: inconclusive; JMJD2A Tudor: 79µM*

Results for COc1ccc2c(C)cc(SCC(=O)Nc3ccc(Cl)cn3)nc2c1 ?
Sfp inh: -17%; BAZ2B block: -25%; HP1b binding inh: -11%; ALOX12 inh: -19%; JMJD2A Tudor: -25%; G9a block: 13µM*

Results for CCCCn1c(N)c(N(CCC(C)C)C(=O)C2CCCC2)c(=O)[nH]c1=O ?
BAZ2B block: -3%; HP1b binding inh: 51%; ALOX12 inh: 7%; JMJD2A Tudor: -5%; G9a block: 20µM*

How did CN(Cc1ccccc1)C(=O)c1ccc(CSc2nc3cccnc3n2Cc2ccccc2F)cc1 do in these assays?
BAZ2B block: 25µM*; HP1b binding inh: inconclusive; ALOX12 inh: inconclusive; JMJD2A Tudor: 5µM*; G9a block: 4.5µM*

How did COc1ccc(NC(=O)C2=CC(c3ccc4c(c3)OCO4)=NS(=O)(=O)N2C)cc1OC do in these assays?
BAZ2B block: 0%; HP1b binding inh: 15%; ALOX12 inh: 5%; JMJD2A Tudor: -11%; G9a block: -9%[59 µM]

Results for CCC1Oc2ccc(NC(=O)CC(C)(C)C)cc2CN(Cc2ccccc2F)C1=O (stereo unspecified) ?
ALOX12 inh: 17%

What do the screens show for `COc1cc2c(cc1OC)C(c1ccccc1)N(C(=O)CCl)CC2` (stereo unspecified)?
Sfp inh: 2%; BAZ2B block: 7%; HP1b binding inh: 29%; ALOX12 inh: -10%; JMJD2A Tudor: -13%; G9a block: -7%[59 µM]

Results for C#CCOCCOCCOCCNc1nc(N2CCN(C(=O)[C@H](CCCCN)n3cc(CN)nn3)CC2)nc(N2CCN(C(=O)[C@H](CCC(=O)O)n3cc([C@@H](N)CCCCN)nn3)CC2)n1 ?
HP1b binding inh: 32%; ALOX12 inh: 27%; JMJD2A Tudor: 89µM*

What do the screens show for `O=C(O)c1ccccc1/C=N/Nc1ccc(S(=O)(=O)N2CCCC2)cc1[N+](=O)[O-]`?
Sfp inh: -1%; BAZ2B block: inconclusive; HP1b binding inh: -2%; ALOX12 inh: 13%; JMJD2A Tudor: -35%; G9a block: inconclusive

How did CCOc1ccc(C2NCCc3cc(OC)c(OC)cc32)cc1OC (stereo unspecified) do in these assays?
Sfp inh: 15%; BAZ2B block: 3%; HP1b binding inh: 44%; ALOX12 inh: 2%; JMJD2A Tudor: -10%; G9a block: -14%

What do the screens show for `COc1cc(NS(=O)(=O)c2ccc(NC(=S)NC(=O)c3sc4ccccc4c3Cl)cc2)nc(OC)n1`?
Sfp inh: 50µM*; BAZ2B block: 50µM*; HP1b binding inh: inconclusive; ALOX12 inh: -24%; JMJD2A Tudor: -33%; G9a block: inconclusive
